PubChem BioAssay AID1851 (National Center for Advancing Translational Sciences (NCATS), 2009)
The campaign covered roughly 16,000 compounds. About 5,700 (36%) were called active. Not shown: some 24% with an inconclusive outcome. Calls come from the whole dose curve; as a rule, active = well fitted curve in the direction sought with a large enough effect; inconclusive = small, poorly fitted or top-dose-only effect, or effect the other way; inactive = no such curve, though single readings can be large or run the other way. Some of the results follow.

target: Cytochrome P450 1A2 (Homo sapiens) (UniProt P05177); experiment: Cytochrome panel assay with activity outcomes; conditions: recombinant CYP, pro-luciferin dealkylation, luminescence, p450-cyp1a2; series mostly up to 57.1 µM; activity, negative = inhibition: at the top concentration
% is set by controls: 0 for no effect and ±100 for the full control effect.

Chain of Cytochrome P450 1A2 (Homo sapiens) (P05177 whole entry, looked up): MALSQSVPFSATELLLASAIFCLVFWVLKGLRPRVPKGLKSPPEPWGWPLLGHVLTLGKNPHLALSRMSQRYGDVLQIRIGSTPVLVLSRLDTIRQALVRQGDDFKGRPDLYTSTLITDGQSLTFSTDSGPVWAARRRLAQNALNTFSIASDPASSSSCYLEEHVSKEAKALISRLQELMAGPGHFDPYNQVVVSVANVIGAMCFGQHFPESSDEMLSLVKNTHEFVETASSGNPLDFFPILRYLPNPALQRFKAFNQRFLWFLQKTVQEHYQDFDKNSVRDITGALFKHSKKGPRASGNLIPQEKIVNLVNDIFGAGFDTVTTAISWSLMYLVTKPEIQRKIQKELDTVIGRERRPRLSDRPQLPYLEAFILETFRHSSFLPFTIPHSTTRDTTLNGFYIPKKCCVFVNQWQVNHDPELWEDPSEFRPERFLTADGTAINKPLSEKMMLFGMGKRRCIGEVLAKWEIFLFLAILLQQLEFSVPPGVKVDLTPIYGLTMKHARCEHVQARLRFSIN

activity, negative = inhibition, inactive:
O=C(O)/C=C\C(=O)N1Cc2cc3ccccc3nc2C1 -16.3% [at 11.4 µM]
CCC(C)NS(=O)(=O)c1ccc(OCC(=O)Nc2ccc3c(c2)OCCO3)cc1 (stereo not given) -11.9%
CCN1CCCC1CNC(=O)CCNC(=O)c1cc(OC)c(OC)c(OC)c1 (stereo not given) 11.5%
CS(=O)(=O)N1CCC[C@@]2(CCN(Cc3nccs3)C2)C1 3.08%
Cc1c(Cl)cccc1NC(=O)C[C@H]1Sc2ccccc2NC1=O -23.2% [at 2.29 µM]
CCOc1ccccc1NC(=O)C1=C(C)NC(=O)NC1c1cccc(OC)c1OC (stereo not given) -19.4%
CN1CCN(CCCNC(=O)c2ccc(CSCc3cccc(Cl)c3)o2)CC1 -11%
CCn1cnc2sc(C(=O)N3CCN(c4ccc(OC)cc4)CC3)c(C)c2c1=O 2.44%
C#CCCCO/N=C1/C[C@@H](O)[C@@H](O)[C@@H]2[C@@H]3C(=O)N(C[C@@H]4CCCO4)C(=O)[C@H]3CC[C@@H]12 1.69% [at 11.4 µM]
CCOc1cc(/C=C2/SC(=O)N(CC(=O)N3CCc4ccccc4C3)C2=O)ccc1OCC(=O)O 6.34%
Cc1cc(C(=O)C(=O)NC(C)C)c(C)n1-c1ccc([N+](=O)[O-])cc1 -16.5%
CC(C)(CN)CN 2.94% [at 11.4 µM]
Nc1nc(SCC(=O)Nc2ccccc2Sc2ccc(Cl)cc2)n[nH]1 9.65%
Cc1ccccc1N(C(=O)Cc1cccs1)C(C(=O)NCC1CCCO1)c1cccnc1 (stereo not given) -0.125%
O=C(c1ccco1)N1CCC2(CC1)CN(C(c1ccccc1)c1ccccc1)C2 -18.6%
O=C(CCNS(=O)(=O)c1cccs1)N1CCCCCC1 -3.69%
CC(C)NC(=O)N1CCCC2(CCN(C(=O)c3cccn3C)CC2)C1 -12.4%
O=C1CCC(c2ccccc2)(c2ccccc2)CC1 -13.3% [at 11.4 µM]
NC(=S)Nc1ccc(Oc2ccc(NC(N)=S)cc2)cc1 4.24%
CCCc1nnc(SCC(=O)N2CCCC(C)C2)n1CC1CCCO1 (stereo not given) 7.21%
CCOc1ccc(C(=O)Nc2ccc(NC(=O)c3ccco3)c(Cl)c2)cc1Br -16.5%
N[C@@H](Cc1ncccn1)C(=O)O -7.74% [at 11.4 µM]
OC[C@@H](O)CNc1ncnc2ccccc12 -18.7% [at 11.4 µM]
CSc1c(-c2ccccc2)nc2ccc(Cl)cc2c1C(=O)O 10.5%
Cc1c(NC(=O)C(C)N2C(=O)c3ccccc3C2=O)c(=O)n(-c2ccccc2)n1C (stereo not given) 1.41%
CC[N+](CC)(CC)CCOc1cccc(OCC[N+](CC)(CC)CC)c1OCC[N+](CC)(CC)CC 10.9%
CCOc1ccc(C(C)=O)cc1N1C(=O)C2C(C1=O)C1C=CC2C12CC2 (stereo not given) -21.9%
CCN1CCc2c(sc(NC(=O)c3ccc(S(=O)(=O)N4CCOCC4)cc3)c2C(=O)OC)C1 -24.7%
CN1CCN(CCCNC(=O)C2CCN(c3nnc(-n4cccc4)s3)CC2)CC1 -5%
COc1ccc(C(C(=O)NC2CCCCC2)N(C(=O)c2sc(C)nc2C)c2ccc(OC)cc2)cc1 (stereo not given) -11%

AC50, active:
COc1ccc2cc3cc(C(=O)NCCN4CCN(c5ccccc5F)CC4)oc3nc2c1 15800 nM
CCCC(=O)Nc1nc2nc(-c3ccccc3)cc(-c3ccccc3)n2n1 2510 nM
COc1ccc(N2CCC(CNC(=O)Nc3ccc(OC)cc3OC)C2)cc1 (stereo not given) 12600 nM
COCCn1c(=O)c(-c2cccs2)nc2cnc(Oc3ccccc3)nc21 2000 nM
COc1ccc(CNc2ncncc2-c2ccc(C(=O)N(C)C)cc2)c(OC)c1 15800 nM
CC(=O)N(C)c1nnc(-c2cnccn2)s1 6310 nM
O=C1CCCc2ccccc2N1Cc1cccc(Cl)c1 12600 nM
Cc1ccc(SCCCn2cnc3ccccc3c2=O)cc1 3160 nM
O=c1cnc2cnc(Nc3ccccc3)nc2n1C[C@H]1CCCO1 794 nM
COc1ccc(-c2cc(-c3c(O)c(OC)c4occc4c3OC)[nH]n2)cc1OC 6310 nM
CN(C)Cc1ccccc1-c1cc(NCc2cccs2)ncn1 25100 nM
O=C(Nc1nccs1)c1sc2cc(Cl)ccc2c1Cl 112 nM
Clc1ccccc1-c1ccc2ncnc(NCCN3CCOCC3)c2c1 5010 nM
CN(C)C(=O)c1ccc(-c2nc(Nc3ccccc3)c3ccccc3n2)cc1 398 nM
Nc1ccc(Nc2ccccc2)cc1 12600 nM
COc1cc2c(CCNC(C)=O)c[nH]c2cc1Cl 126 nM
Cc1cnc(CNc2ncnc3ccc(-c4ccccc4C)cc23)cn1 6310 nM
CCOC(=O)c1c(-c2ccccc2)nc2ccc(Cl)cn12 2510 nM
Cc1cc(C)c2cc(C#N)c(NCCOC(=O)c3ccccc3C)nc2c1 1260 nM
CC[C@H](Cc1c(I)cc(I)c(N)c1I)C(=O)O 12600 nM
CC(C)Nc1nc(Oc2ccc(Cl)cc2)cc(C(F)(F)F)n1 2000 nM
Oc1c(Br)cc(Br)cc1CN(Cc1cc(Br)cc(Br)c1O)C1CCCCC1 3160 nM
Cc1sc(NC(=O)c2ccco2)c(C(c2cccnc2)N2CCCC2)c1C (stereo not given) 14100 nM
Cc1cccc(C)c1OC1(c2ccccc2)OC(=O)c2ccccc21 (stereo not given) 20000 nM
Cc1nc2sc(C#N)c(N)c2c2c1CCCC2 2000 nM
O=[N+]([O-])c1ccc(N/N=C\c2cccn2-c2ccccc2)nc1 3550 nM
CCn1c(SCc2nc3ccccc3[nH]2)nnc1-c1ccc(OC)cc1 25100 nM
COc1cccc(Nc2ncc3ncc(=O)n(C)c3n2)c1 1580 nM
CC(=O)NCCNc1ncnc2ccc(-c3ccccc3C(F)(F)F)cc12 10000 nM
COc1ccc2c(Cl)c(C(=O)NCCCn3ccnc3)sc2c1Cl 631 nM
